Measured values: PubChem BioAssay (NCATS)
Inconclusive results are not listed. Active and inactive are the calls of the source. The call rests on the fitted dose curve; in most records, active means well fitted cell-killing curve with a large enough effect; inconclusive means small, poorly fitted or top-dose-only effect; inactive means no such curve, though single readings can be large or run the other way.

test: qHTS of pediatric cancer cell lines to identify multiple opportunities for drug repurposing: Primary screen for Rh30 cells (AID 1347107); details: Rh30 rhabdomyosarcoma viability, CellTiter-Glo luminescence, 48 h; series mostly up to 46 µM; activity change, negative = cytotoxic: at the top concentration; further: nearly all actives have a fitted effect of over 75% in size
Description: Drug repurposing or repositioning has been offered as a strategy for drug development in oncology programs. This approach has special potential for childhood cancers and other rare or orphan diseases, where the expected return on new drug development has been a disincentive to pharmaceuticals.
In this project we exploit the poly-pharmacology of drugs to discover new indications via phenotypic screening of a panel of 19 well-characterized cell lines derived from solid tumors seen in children and adolescents. The goal is to identify approved drugs with previously unrecognized anticancer properties that has the potential to reveal new mechanisms and biological processes involved in carcinogenesis or drug resistance. We employed a titration-based paradigm (quantitative high-throughput screening or qHTS), where all compounds were tested at multiple concentrations for their effect on cell viability. Concentration-response curves (CRCs) were derived directly from the primary screen, and both potency and efficacy values were used to identify compounds with robust bioactivity profiles. We screened the NIH Chemical Genomics Center (NCGC) Pharmaceutical Collection (NPC) and Mechanism Interrogation Plate (MIPE) small molecule collections of approved and investigational compounds against these cell lines; and measured metabolically active cells after 48 hours of compound treatment as a proxy for cell viability.
Assay Submitter: Nathalia J. Martinez, National Center for Advancing Translational Sciences, National Institutes of Health, Rockville, MD, USA; email: natalia.martinez@nih.gov
[1] Shen, M et al. Quantitative high-throughput phenotypic screening of pediatric cancer cell lines identifies multiple opportunities for drug repurposing. Oncotarget 2017 Dec 19;9(4):4758-4772. PMID 29435139.
The cells were obtained from University of North Carolina (UNC), Pediatric Preclinical Testing Program (PPT), and Coriell Institute (CI).
qHTS cell viability assay:
Cells were assayed in growth media at a density of 500-1,000 cells/well. Five microliters of cells were dispensed into 1,536-well, white, solid-bottom, TC-treated plates (Greiner Bio One) using a multidrop dispenser and incubated at 37 degrees C, 5% CO2, under a humidified atmosphere for 5 hours. Twenty-three nanoliters of compounds and controls (neutral control DMSO or positive control bortezomib at final concentration of 2.3 µM) were subsequently transferred by Kalypsys pintool. For primary screens, the MIPE collection was tested at 11-point dilutions (final concentrations range from 0.78 nM to 46 µM) and the NPC collection at 8-point dilutions (final concentrations range from 0.59 nM to 46 µM). Compounds tested in follow-up screens were assayed at 11-point dilutions. Cells were incubated for 48 hours, followed by addition of 3 µL of CellTiter-Glo (Promega). After a 15 min incubation at room temperature, samples were analyzed for luminescence intensity using a ViewLux High-throughput CCD imager equipped with clear filters.
On the % scale 0 is the no-effect control and ±100 the full control effect.

| Structure (SMILES) | activity change, negative = cytotoxic |
| --- | --- |
| CC(CN(C)C)CN1c2ccccc2CCc2ccccc21 (stereo not given) | 20.6% (inactive) |
| O=Cc1ccccc1C=O | 20.2% (inactive) |
| NC(=O)c1ncn([C@@H]2O[C@H](CO)[C@@H](O)[C@H]2O)c1N | 23.1% (inactive) |
| O=S(=O)(O)NC1CCCCC1 | 22.3% (inactive) |
| O=c1[nH]cnc2c1ncn2[C@@H]1O[C@H](CO)[C@@H](O)[C@H]1O | 25.9% (inactive) |
| O=C1OC(OC(=O)c2cccnc2Nc2cccc(C(F)(F)F)c2)c2ccccc21 (stereo not given) | 6.14% (inactive) |
| CC(C)(C)C(=O)C(Oc1ccc(Cl)cc1)n1ccnc1 (stereo not given) | -6.15% (inactive) |
| NC(CSCC(=O)O)C(=O)O (stereo not given) | 23.8% (inactive) |
| CCOC(=O)[C@H](CCc1ccccc1)N[C@@H](C)C(=O)N1C(=O)N(C)C[C@H]1C(=O)O | 37.4% (inactive) |
| O=C1NC(=O)[C@@]2(CCOc3ccc(F)cc32)N1 | 8.51% (inactive) |
| CN(C)CCOC(C)(c1ccccc1)c1ccccn1 (stereo not given) | 20.7% (inactive) |
| CN(C)CCCN1c2ccccc2CCc2ccccc21 | 8.7% (inactive) |
| CC(=O)c1ccc2c(c1)N(CCCN(C)C)c1ccccc1S2 | -0.0721% (inactive) |
| CN1CCCCC1CCN1c2ccccc2Sc2ccc(S(C)=O)cc21 (stereo not given) | 17.9% (inactive) |
| CC(=O)Oc1c(C)c(C)c2c(c1C)CC[C@@](C)(CCC[C@H](C)CCC[C@H](C)CCCC(C)C)O2 | 4.09% (inactive) |
| CCCCCCCCCCCCOS(=O)(=O)O | 23% (inactive) |
| Nc1ccc(S(=O)(=O)Nc2ccccc2)cc1 | 22.8% (inactive) |
| C[C@]12CC[C@@H]3c4ccc(O)cc4CC[C@H]3[C@@H]1CCC2=O | 7.76% (inactive) |
| CC[C@H]1CN2CCc3cc(OC)c(OC)cc3[C@@H]2C[C@@H]1C[C@H]1NCCc2cc(OC)c(OC)cc21 | -7.06% (inactive) |
| CC(=O)CCC(=O)O | 25.2% (inactive) |

| Structure (SMILES) | activity change, negative = cytotoxic |
| --- | --- |
| CC1=C(/C=C/C(C)=C/C=C/C(C)=C/C(=O)O)C(C)(C)CCC1 | 9.93% (inactive) |
| CC(=O)OCC(=O)[C@@]1(O)CC[C@H]2[C@@H]3CCC4=CC(=O)CC[C@]4(C)[C@H]3C(=O)C[C@@]21C | -10.3% (inactive) |
| O=c1cc[nH]c(=S)[nH]1 | -4.31% (inactive) |
| CCN(CC)C(=O)Nc1ccc(OCC(O)CNC(C)(C)C)c(C(C)=O)c1 (stereo not given) | 24.6% (inactive) |
| NC(=O)NNc1ccccc1 | 5.77% (inactive) |
| NS(=O)(=O)c1cc2c(cc1Cl)NC(CSCc1ccccc1)=NS2(=O)=O | 9.98% (inactive) |
| Cc1c(O)cccc1C(=O)N[C@@H](CSc1ccccc1)[C@H](O)CN1C[C@H]2CCCC[C@H]2C[C@H]1C(=O)NC(C)(C)C | -3.51% (inactive) |
| CCCCCCCCCCCCCCCC(=O)NCCO | -5.62% (inactive) |
| Cn1c(=O)c2c(ncn2CC2OCCO2)n(C)c1=O | 29.4% (inactive) |
| COC(=O)[C@H]1[C@H]2C[C@@H]3c4[nH]c5cc(OC)ccc5c4CCN3C[C@H]2C[C@@H](OC(=O)COc2ccc(OC)cc2)[C@@H]1OC | -0.0864% (inactive) |
| O=C(O)c1ccccn1 | 11.8% (inactive) |
| CCCCC(CC)COC(=O)c1ccccc1O (stereo not given) | 14.7% (inactive) |
| CC(C)(C)C(=O)NCCCC(=O)O | 19.7% (inactive) |
| CN1CCN(C2Cc3ccccc3Sc3ccc(Cl)cc32)CC1 (stereo not given) | -5.1% (inactive) |
| CC(=O)NC(Cc1ccccc1)C(=O)O (stereo not given) | -0.539% (inactive) |
| CCOC(CN1CCN(CC(C)C(=O)c2ccccc2)CC1)c1ccccc1 (stereo not given) | 24.8% [at 16.1 µM] (inactive) |
| OCC(O)CN1CCN(c2ccccc2)CC1 (stereo not given) | 11.4% (inactive) |
| C[C@@H]1CCN(C(=O)[C@H](CCCN=C(N)N)NS(=O)(=O)c2cccc3c2NC[C@H](C)C3)[C@@H](C(=O)O)C1 | 9.35% (inactive) |
| CC(=O)Oc1ccc(C2(c3ccc(OC(C)=O)cc3)C(=O)Nc3ccccc32)cc1 | -7.19% (inactive) |
| CNCCC(Oc1ccc(C(F)(F)F)cc1)c1ccccc1 (stereo not given) | 0.418% (inactive) |
